Experimental data reported in PubChem BioAssay AID1159580 (chemical genetic matrix, 2015).
Where “and” joins values, the source holds several entries; their conditions need not be identical. Identical values can stand only once. The campaign covered roughly 5,500 compounds. About 2,000 (36%) were called active. Another 18% or so got no clear call; they are omitted. Cut-off read from the data, not from the text of the source: active = normalized growth mostly below about 0.91 (no sharp cut-off); inconclusive = no clear call, values can overlap the other calls; inactive = mostly above about 0.92. This is one part of the list.

Assay: chemical genetic growth profiling, strain panel (AID 1159580);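 note: tested at 20 µM; growth read once vehicle control cultures reached saturation at 30 °C; 1 = growth at the plate median or of vehicle wells; lower values mean less growth of the strain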
Conditions: S. cerevisiae deletion strains, growth OD

Measured: normalized growth

NCCc1c[nH]c2ccccc12
inactive: locus YAL013W, strain DEP1, hits give low values 0.983 and 0.988 | locus YAL021C, strain ccr4, hits give low values 0.967 | locus YAL026C, strain drs2, hits give low values 0.96 | locus YAL030W, strain snc1, hits give low values 0.969 | locus YAL040C, strain CLN3, hits give low values 1.08 | locus YBL061C, strain skt5, hits give low values 0.959 | locus YBR009C, strain hhf1, hits give low values 0.988 | locus YBR021W, strain FUR4, hits give low values 1.01 | locus YBR023C, strain chs3, hits give low values 0.945 | locus YBR171W, strain sec66, hits give low values 0.955 | locus YBR229C, strain ROT2, hits give low values 0.954 | locus YBR231C, strain swc5, hits give low values 0.962 | locus YBR279W, strain paf1, hits give low values 0.942 | locus YCL011C, strain gbp2, hits give low values 0.945 | locus YCL016C, strain dcc1, hits give low values 0.98 | locus YCL029C, strain bik1, hits give low values 0.994 | locus YCL061C, strain MRC1 (second series), hits give low values 0.998 | locus YCL061C, strain MRC1, hits give low values 0.967 | locus YCL069W, strain vba3, hits give low values 0.973 | locus YCR088W, strain abp1, hits give low values 0.967 | locus YDL005C, strain med2, hits give low values 0.974 | locus YDL035C, strain GPR1, hits give low values 0.977 | locus YDL040C, strain nat1, hits give low values 0.96 | locus YDL074C, strain BRE1, hits give low values 1 | locus YDL101C, strain DUN1, hits give low values 0.987 | locus YDL134C, strain PPH21, hits give low values 0.964 | locus YDL185W, strain tfp1, hits give low values 0.988 | locus YDL192W, strain arf1, hits give low values 0.985 | locus YDR001C, strain nth1, hits give low values 0.954 | locus YDR069C, strain doa4, hits give low values 0.913 | locus YDR101C, strain arx1, hits give low values 1.01 | locus YDR137W, strain rgp1, hits give low values 0.934 | locus YDR150W, strain NUM1, hits give low values 0.967 | locus YDR159W, strain sac3, hits give low values 0.925 | locus YDR162C, strain NBP2, hits give low values 0.954 | locus YDR195W, strain ref2 0.926 | locus YDR297W, strain sur2, hits give low values 0.967 | locus YDR318W, strain mcm21, hits give low values 0.999 | locus YDR334W, strain swr1, hits give low values 0.94 | locus YDR335W, strain msn5, hits give low values 0.961 | locus YDR363W, strain ESC2, hits give low values 0.975 | locus YDR388W, hits give low values 0.997 | locus YDR392W, strain spt3, hits give low values 1.01 | locus YDR502C, strain sam2, hits give low values 0.993 | locus YEL003W, strain gim4, hits give low values 0.978 | locus YEL037C, strain rad23, hits give low values 0.958 | locus YEL061C, strain CIN8 (second series), hits give low values 0.957 | locus YEL061C, strain CIN8, hits give low values 0.98 | locus YER002W, strain NOP16, hits give low values 0.99 | locus YER015W, strain faa2, hits give low values 0.975 | locus YER016W, strain bim1, hits give low values 0.964 | locus YER110C, hits give low values 0.967 | locus YER111C, strain swi4, hits give low values 0.973 | locus YER155C, strain BEM2 (second series), hits give low values 0.923 | locus YER155C, strain BEM2, hits give low values 0.998 | locus YER167W, strain BCK2, hits give low values 0.982 | locus YFR010W, strain ubp6, hits give low values 0.951 | locus YGL078C, strain dbp3, hits give low values 0.98 | locus YGL086W, strain mad1, hits give low values 0.966 | locus YGL167C, strain pmr1, hits give low values 0.939 | locus YGL173C, strain kem1, hits give low values 0.992 | locus YGL227W, strain vid30, hits give low values 0.937 | locus YGL240W, strain doc1, hits give low values 0.964 | locus YGL248W, strain PDE1, hits give low values 0.983 | locus YGL253W, strain hxk2, hits give low values 0.952 | locus YGR078C, strain PAC10, hits give low values 1.01 and 0.994 | locus YGR135W, strain pre9, hits give low values 0.989 | locus YGR229C, strain SMI1, hits give low values 1.01 | locus YGR252W, strain gcn5, hits give low values 0.911 | locus YHR013C, strain ard1, hits give low values 0.949 | locus YHR027C, strain rpn1, hits give low values 0.962 | locus YHR030C, strain SLT2, hits give low values 0.987 and 0.959 | locus YHR079C, strain IRE1 (second series), hits give low values 0.998 | locus YHR079C, strain IRE1, hits give low values 0.957 | locus YHR094C, strain hxt1, hits give low values 0.994 | locus YHR129C, strain ARP1, hits give low values 1 | locus YHR142W, strain chs7, hits give low values 0.965 | locus YHR200W, strain rpn10, hits give low values 1 | locus YIL066C, strain RNR3, hits give low values 0.985 | locus YIL073C, strain SPO22, hits give low values 0.959 | locus YIL125W, strain kgd1, hits give low values 0.983 | locus YIR030C, strain dcg1, hits give low values 0.981 | locus YJL092W, strain hpr5, hits give low values 0.963 | locus YJL095W, strain BCK1 (second series), hits give low values 0.96 | locus YJL095W, strain BCK1, hits give low values 1.03 and 0.994 | locus YJL115W, strain asf1, hits give low values 0.961 | locus YJL129C, strain trk1, hits give low values 0.963 | locus YJL134W, strain LCB3, hits give low values 0.984 | locus YJL154C, strain vps35, hits give low values 0.948 | locus YJL164C, strain tpk1, hits give low values 0.989 | locus YJL166W, strain qcr8, hits give low values 0.938 | locus YJL168C, strain set2, hits give low values 1 | locus YJL187C, strain SWE1 (second series), hits give low values 1 | locus YJL187C, strain SWE1, hits give low values 0.967 | locus YJR043C, strain POL32, hits give low values 1.02 | locus YJR066W, strain TOR1, hits give low values 0.926
